PPC-1+TRAIL kill = compounds killing PPC-1 cancer cells with TRAIL present (potentiator screen, no TRAIL-free arm); cell killing (% activity), % at 4 µM or 5 µM; AID 1443; 0.41% of 220,000 active; PPC-1 cells + TRAIL, ATPLite viability luminescence;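 active = cell killing above 50% in the first pass at 4 µM, then a duplicate retest at 5 µM averaging 50% or more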;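 also: plate controls were cells with TRAIL plus DMSO for no effect and medium-only wells lacking cells for full effect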
SENP8 block-1 = inhibitors of human SENP8 protease; Q96LD8; inhibition, % at 20 µM; recombinant SENP8, Nedd8 substrate fluorescence; AID 602440; 0.64% of 360,000 active; in the data active = inhibition mostly above about 40%, no sharp cut-off; inactive = mostly below about 27%
Target sequence (Q96LD8 whole entry, looked up): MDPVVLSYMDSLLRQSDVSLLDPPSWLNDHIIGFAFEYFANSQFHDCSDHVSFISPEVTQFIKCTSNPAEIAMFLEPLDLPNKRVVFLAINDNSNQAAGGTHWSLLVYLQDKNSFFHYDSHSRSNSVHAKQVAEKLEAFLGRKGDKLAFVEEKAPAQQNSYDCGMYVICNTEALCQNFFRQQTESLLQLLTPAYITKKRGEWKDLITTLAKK
C8 TRAIL sens = caspase-8 TRAIL sensitization; NB7+C8 cells + TRAIL, ATPlite viability luminescence; inhibition (viability loss, TRAIL sensitization), % at 10 µM; 1% of 360,000 active; AID 624354;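 active = compounds causing at least 50% loss of cell viability in the single-dose screen, relative to plate controls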
SENP7 block = inhibitors of human SENP7 protease. recombinant SENP7, Z-RLRGG-aminoluciferin luminescence, 40 min. inhibition, % at 5 µM. 1.5% of 330,000 active. AID 434973;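 active = inhibition above about 50% at the single test dose, limit read from the data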;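 also: plate controls were DMSO with enzyme for no effect and no enzyme buffer wells for full effect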
Target sequence (Q9BQF6 706-1050 limits assumed): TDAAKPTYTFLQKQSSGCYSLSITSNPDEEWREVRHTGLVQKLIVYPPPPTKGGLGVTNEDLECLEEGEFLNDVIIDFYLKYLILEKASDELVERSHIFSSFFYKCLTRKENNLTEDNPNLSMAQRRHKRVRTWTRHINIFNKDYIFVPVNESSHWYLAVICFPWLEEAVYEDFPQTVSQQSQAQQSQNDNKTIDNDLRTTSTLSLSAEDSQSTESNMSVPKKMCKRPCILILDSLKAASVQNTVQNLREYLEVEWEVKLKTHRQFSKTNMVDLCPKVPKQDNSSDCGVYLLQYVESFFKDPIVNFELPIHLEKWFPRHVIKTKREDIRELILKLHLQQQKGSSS
SENP6 block = blocks the human protease SENP6; Recombinant SENP6 catalytic domain, aminoluciferin luminescence; inhibition, % at 10 µM; 1.8% of 330,000 active;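 active = inhibition above about 50% at the single tested dose, limit read from the data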;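 also: plate controls were DMSO wells with enzyme for no effect and DMSO wells lacking enzyme for full effect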
SENP8 block-2 = blocks the human protease SENP8; purified SENP8, Z-RLRGG-aminoluciferin cleavage, luminescence; inhibition, % at 10 µM; 1.2% of 330,000 active; AID 2540; in the data active = inhibition above about 50%
Numbers without * were called inactive; x = not tested or not shown. This is a sample that favours compounds with a hit; in the whole collection about 3% have one here.

SMILES	PPC-1+TRAIL kill	SENP8 block-1	C8 TRAIL sens	SENP7 block	SENP6 block	SENP8 block-2
Cc1ccc2cc(C(c3nnnn3C3CCCC3)N(Cc3cccnc3)Cc3ccco3)c(=O)[nH]c2c1 (stereo unspecified)	53*	-31	10	5	-8	-4
Cn1c(C(=O)NCCC2=CCCCC2)cc2c(=O)n3ccccc3nc21	19	-323	60*	2	-5	-1
O=C1CCC(C(=O)N2CCc3ccccc3C2)CN1CCCN1CCOCC1 (stereo unspecified)	x	6	1	5	4	0
Cc1cc(NC2=CC(=O)C(=O)c3ccccc32)no1	x	-236	72*	x	x	x
COc1ccc(NC(=O)/C(Cl)=C(/Cl)S(=O)Cc2ccccc2)cn1 (stereo unspecified)	2	18	96*	-6	-17	-12
COCCNC(=O)c1c[nH]c2ccc(S(=O)(=O)N3CCc4ccccc43)cc2c1=O	43	-19	71*	1	4	3
COc1cc2nc(N3CCN(c4cc(C)ccc4C)CC3)nc(N)c2cc1OC	x	-288	57*	6	0	-7
O=C(CSc1nnc2ccccn12)NNC(=O)c1cccc(Cl)c1	x	-8	3	-12	0	-19
O=C(Nc1nnc(-c2ccccc2)o1)NC1CCCCC1	6	-7	61*	8	7	-4
CC1=NN(c2ccccc2)C(=O)C1=C(C)C	7	41*	-4	5	-4	0
CSc1nsc(/C=C/Nc2ccc(O)cc2C)c1C#N	6	-321	-4	-5	16	-3
O=C1/C(=C/C=C/c2ccco2)SC(=S)N1c1ccc(O)cc1	6	46*	14	9	-53	4
O=C(CSc1nnc(-c2ccc(Br)cc2)o1)Nc1cccc(C(=O)O)c1	x	-1	63*	-13	-12	-1
Nc1[nH][nH]c(=O)c1N=Nc1cccc(Cl)c1	10	18	-1	4	-29	3
C[C@H]1CN([C@@H](C)CO)S(=O)(=O)c2ccc(Br)cc2O[C@@H]1CN(C)C(=O)Cc1ccccc1	x	-6	-9	x	x	x
Cc1cc(NC(=O)c2cc3n(n2)C(C(F)(F)F)CC(c2ccco2)N3)no1 (stereo unspecified)	-9	-2	60*	-7	-4	-6
C/C=C/c1ccc(OCCCNC(C)CC)c(OC)c1 (stereo unspecified)	20	32	-4	-5	-2	-3
COC(=O)C1CCN(C2=C(NS(=O)(=O)c3ccc(Cl)cc3)C(=O)c3ccccc3C2=O)CC1	-5	40*	7	20	-8	6
CCOc1ccc(OCCC(=O)N(CCC(C)C)c2c(N)n(Cc3ccccc3)c(=O)[nH]c2=O)cc1	x	2	-2	-1	-3	-7
Cc1ccccc1OC1(C)CCN(Cc2ccc(-c3ccccn3)cc2)C1 (stereo unspecified)	x	18	-6	x	x	x
CCOc1ccc(NC(=O)Nc2ccc3nsnc3c2)cc1	18	-6	5	-1	-8	-6
COn1c(SCC(N)=O)nc2ccccc2c1=O	8	34	19	3	-10	-5
COc1ccc(C(=O)Nc2ccccc2C(=O)Nc2ccccc2C(=O)O)cc1	x	-15	59*	-12	23	-16
O=C(NOC(=O)c1ccccc1)c1ccccc1	10	18	21	-9	-3	-9
COc1cccc2cc(-c3ccnc(N)n3)oc12	13	-436	-11	53*	15	21
SMILES	PPC-1+TRAIL kill	SENP8 block-1	C8 TRAIL sens	SENP7 block	SENP6 block	SENP8 block-2
O=C(CCl)Nc1cccc(Oc2cnccn2)c1	x	11	11	11	9	0
O=c1c2c3c(sc2nc2n1CCCCC2)CCCCC3	-4	6	20	-3	26	16
O=C1NNC(c2ccccc2)=N/C1=C\c1ccccc1Cl	20	117*	-8	x	x	x
COc1ccc(C)cc1NC(=O)c1cc2ccccc2o1	1	6	-6	-4	-5	-8
O=C(CCl)Nc1ccc(-c2ccccc2)cc1	26	-3	57*	-5	-21	-5
CC(C)[C@H](NC(N)=O)C(=O)Nc1cccc(S(=O)(=O)NC2=NCCCCC2)c1	x	16	-8	4	8	1
CC(=O)Nc1ccc(N(C(=O)c2ccccn2)C(C(=O)NC2CCCCC2)c2ccc(F)cc2)cc1 (stereo unspecified)	x	10	-4	6	-6	-1
C#CCOc1ccc(/C=C2/C(=O)N(c3ccc(S(N)(=O)=O)cc3)N=C2C)cc1OC	x	63*	-5	x	x	x
COc1ccc(C(=O)/C=C/c2ccc(F)cc2)c(OC(=O)c2ccc([N+](=O)[O-])cc2)c1	-14	29	12	-14	38	-20
O=C(CSc1nnc(CNC(=O)c2cccs2)o1)Nc1ccccc1F	x	-11	-3	6	-12	-5
COc1ccc(-c2ccc3c(c2)C2CC3CCN2C(=O)C(C)(C)C)cc1 (stereo unspecified)	x	8	3	x	x	x
CCN(CC)C(=O)[C@H]1CC(CC(=O)NCC23CC4CC(CC(C4)C2)C3)C(=O)N2CCc3c([nH]c4ccccc34)[C@]12C (stereo partly specified)	x	3	17	-4	5	3
O=C(Nc1ccc(S(=O)(=O)Nc2ncccn2)cc1)c1ccccc1Br	x	6	-3	2	-22	-2
Cc1ccc(C(=O)Nc2ccc3c(c2)OCO3)cc1S(=O)(=O)N1CCCC1	19	21	19	-10	-20	-9
O=C(N=C1N=C2C=CC(Br)=CN2Cc2ccccc21)c1ccc([N+](=O)[O-])cc1[N+](=O)[O-]	-15	13	19	67*	78*	56*
COC(=O)CSc1ncnc2c1sc1nc3c(cc12)COC(C)(C)C3	48	-7	73*	-6	2	12
CCOC(=O)c1c(C)[nH]c(N=Nc2ccccc2)c1C	4	44*	-15	9	14	11
O=C(COc1ccc(C(F)(F)F)cc1[N+](=O)[O-])Nc1cccc(C(F)(F)F)c1	52*	21	8	6	-13	-8
Cc1cccc2nc(COc3ccc4ccccc4c3Br)cn12	27	17	21	34	57*	22
S=C(Nc1ccccc1)c1nc2ccccc2s1	15	-12	8	67*	-17	48
Cc1ccc(-c2ccccc2NC(=O)CCl)o1	0	-36	48*	10	-22	-12
CCCC(=O)N(c1ccccc1)C1C=CS(=O)(=O)C1 (stereo unspecified)	16	21	-4	2	0	2
COc1ccc(C)cc1C1=Nc2ccccc2C1(C)C	8	-46	2	1	-5	4
COC(=O)c1cc(OCC(=O)Nc2ccc3c(c2)CCC3)cc(C(=O)OC)c1	x	4	94*	7	4	3
Cc1ccc(NC(=O)c2cc3c(s2)CCCC3)cc1	-8	5	21	-2	11	-10

Assay outcomes (PubChem)
